{
  "source": "PubChem BioAssay (EPA / NIEHS)",
  "note": "“And” between values parts separate entries of the source, which are not always exact repeats. Equal entries are not always repeated. Inconclusive results are not listed. The source holds several records for some structures; these can differ, active in one and inactive in another. The source made the active and inactive calls. Rule for the calls, unless noted: active = hit-call score of the fitted dose curve at least 0.9, where 1 is the maximum; inconclusive = response in the unintended direction; inactive = score below 0.9.",
  "data": [
    {"target": "rat Serotonin Transporter (SERT), Slc6a4 (gene 25553) (UniProt P31652)", "sequence (P31652 whole entry, looked up)": "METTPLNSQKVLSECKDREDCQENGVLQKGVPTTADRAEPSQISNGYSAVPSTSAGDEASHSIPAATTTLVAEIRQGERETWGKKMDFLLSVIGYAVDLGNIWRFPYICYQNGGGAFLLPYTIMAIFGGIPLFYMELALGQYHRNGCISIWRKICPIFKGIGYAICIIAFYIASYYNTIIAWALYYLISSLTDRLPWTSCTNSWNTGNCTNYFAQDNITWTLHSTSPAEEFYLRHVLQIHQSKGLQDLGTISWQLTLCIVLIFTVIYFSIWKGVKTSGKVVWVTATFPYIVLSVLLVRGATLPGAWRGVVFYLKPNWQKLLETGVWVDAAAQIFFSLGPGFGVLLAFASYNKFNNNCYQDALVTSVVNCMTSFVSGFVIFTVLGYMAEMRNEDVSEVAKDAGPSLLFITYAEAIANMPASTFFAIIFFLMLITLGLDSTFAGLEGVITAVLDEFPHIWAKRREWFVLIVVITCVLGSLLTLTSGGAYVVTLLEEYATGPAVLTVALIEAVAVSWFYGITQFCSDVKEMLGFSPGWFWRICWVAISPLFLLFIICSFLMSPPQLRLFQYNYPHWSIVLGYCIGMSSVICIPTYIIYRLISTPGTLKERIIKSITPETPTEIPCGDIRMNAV", "experiment": "NVS_TR_rSERT: NovaScreen (NVS) Transporter Assay for rat Serotonin Transporter (SERT) (AID 2283375)", "procedure,_shortened": "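Rat forebrain membranes were incubated with test chemical for 1 hour; radioligand binding to SERT was measured by filter-based scintillation counting. Primary screen ran in duplicate at 25 uM, with actives followed up in concentration series; DMSO served as negative control.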", "values": [
      {"smiles": "[Cl-].[Cl-].[Hg+2]", "AC50": "25 µM (active)"},
      {"smiles": "CCC[CH2][Sn]([Cl])([CH2]CCC)[CH2]CCC", "AC50": "8.54 µM (active)"},
      {"smiles": "O=C(Oc1ccc(Br)cc1)N1CCN2CCC1CC2", "AC50": "1.01 µM (active)"},
      {"smiles": "COC(=O)c1ccccc1N", "outcome": "inactive"},
      {"smiles": "O=C(N[C@H](c1ccccc1)[C@@H]1CN2CCC1CC2)c1c(Cl)ccc(C(F)(F)F)c1Cl", "AC50": "0.359 µM (active)"},
      {"smiles": "CCOC(=O)[C@]1(c2ccccc2)Oc2ccccc2[C@@H]1N", "AC50": "1.23 µM (active)"},
      {"smiles": "C[C@]12C=CC3=C4CCC(=O)C=C4CC[C@H]3[C@@H]1CC[C@@H]2O", "AC50": "5.68 µM (active)"}
    ]},
    {"target": "Norway rat Vesicular Monoamine Transporter (VMAT2), neurotransmitter transporter, Slc18a2 (gene 25549) (UniProt Q01827)", "sequence (Q01827 whole entry, looked up)": "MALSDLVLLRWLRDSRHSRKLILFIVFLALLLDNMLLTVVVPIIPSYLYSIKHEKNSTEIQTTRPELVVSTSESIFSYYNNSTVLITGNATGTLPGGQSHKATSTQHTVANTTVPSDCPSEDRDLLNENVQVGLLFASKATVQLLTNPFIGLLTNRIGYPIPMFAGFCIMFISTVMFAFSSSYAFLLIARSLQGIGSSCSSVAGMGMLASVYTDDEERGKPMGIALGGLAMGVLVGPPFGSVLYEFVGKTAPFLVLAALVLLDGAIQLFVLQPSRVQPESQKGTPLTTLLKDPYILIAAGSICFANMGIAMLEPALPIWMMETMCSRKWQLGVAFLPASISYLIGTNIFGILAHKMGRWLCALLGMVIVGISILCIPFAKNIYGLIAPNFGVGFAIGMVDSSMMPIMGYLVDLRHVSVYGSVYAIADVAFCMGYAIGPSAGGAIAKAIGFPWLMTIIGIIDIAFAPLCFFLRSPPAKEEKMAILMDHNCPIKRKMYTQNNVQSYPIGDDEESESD", "experiment": "NVS_TR_rVMAT2: NovaScreen (NVS) Transporter Assay for Norway rat Vesicular Monoamine Transporter (VMAT2), neurotransmitter transporter (AID 2283376);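 note: actives lower the bound radioligand signal below the DMSO level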", "procedure": "NVS_TR_rVMAT2 is a biochemical, single-readout assay that uses extracted gene-proteins from Rat forebrain in a tissue-based cell-free assay. Measurements were taken 1 hour after chemical dosing in a 96-well plate.NVS_TR_rVMAT2 is one of one assay component(s) measured or calculated from the NVS_TR_rVMAT2 assay. It is designed to make measurements of radioligand binding, a form of binding reporter, as detected with scintillation counting signals by Filter-based radiodetection technology.Data from the assay component NVS_TR_rVMAT2 was analyzed into 1 assay endpoint. This assay endpoint, NVS_TR_rVMAT2, was analyzed in the positive analysis fitting direction relative to DMSO as the negative control and baseline of activity. Using a type of binding reporter, loss-of-signal activity can be used to understand changes in the binding as they relate to the gene Slc18a2. Furthermore, this assay endpoint can be referred to as a primary readout, because the performed assay has only produced 1 assay endpoint. To generalize the intended target to other relatable targets, this assay endpoint is annotated to the transporter intended target family, where the subfamily is vesicular transporter.\nBinding assays used specific radioligands (tritiated, iodinated) with non-radioactive competitive displacement ligands in agonist or antagonist protocols (as indicated) and various reference compounds and inhibitors to titrate specific binding to receptors and transporters. Most enzyme assays (CYPs, kinases, phosphatases, proteases, HDACs) used recombinant protein and specific substrates (fluorescence mostly, some colorimetric and radioactive) and inhibitors, followed by a biochemical separation of substrate and product. All assays for the biochemical HTS were initially run in duplicate at a single concentration (10 uM for CYP450 assays and 25 uM for all others). […] Each assay was run with positive and negative controls, and concurrent controls on every plate. The follow-up (secondary) screen tested active chemical-pairs in concentration series, as well as a few additional assays not tested in the primary screen, some selected negative inactives, and several cases re-run in the concentration series for confirmatory purposes.", "values": [
      {"smiles": "CCCCOC(=O)c1ccccc1C(=O)OCc1ccccc1", "outcome": "inactive"},
      {"smiles": "CCC(C)c1ccc(O)cc1", "note": "(centres undefined)", "outcome": "inactive"},
      {"smiles": "COC(=O)c1ccccc1N", "outcome": "inactive"},
      {"smiles": "CC(C)(OOC(C)(C)c1ccccc1)c1ccccc1", "outcome": "inactive"},
      {"smiles": "C=CCc1ccc2c(c1)OCO2", "outcome": "inactive"},
      {"smiles": "CCCCCCCCOC(=O)c1ccc(C(=O)OCCCCCCCC)c(C(=O)OCCCCCCCC)c1", "outcome": "inactive"},
      {"smiles": "C[C@]12C=CC3=C4CCC(=O)C=C4CC[C@H]3[C@@H]1CC[C@@H]2O", "AC50": "13.3 µM (active)"}
    ]},
    {"target": "human Norepinephrine Transporter (NET), SLC6A2 (gene 6530) (UniProt P23975)", "sequence (P23975 whole entry, looked up)": "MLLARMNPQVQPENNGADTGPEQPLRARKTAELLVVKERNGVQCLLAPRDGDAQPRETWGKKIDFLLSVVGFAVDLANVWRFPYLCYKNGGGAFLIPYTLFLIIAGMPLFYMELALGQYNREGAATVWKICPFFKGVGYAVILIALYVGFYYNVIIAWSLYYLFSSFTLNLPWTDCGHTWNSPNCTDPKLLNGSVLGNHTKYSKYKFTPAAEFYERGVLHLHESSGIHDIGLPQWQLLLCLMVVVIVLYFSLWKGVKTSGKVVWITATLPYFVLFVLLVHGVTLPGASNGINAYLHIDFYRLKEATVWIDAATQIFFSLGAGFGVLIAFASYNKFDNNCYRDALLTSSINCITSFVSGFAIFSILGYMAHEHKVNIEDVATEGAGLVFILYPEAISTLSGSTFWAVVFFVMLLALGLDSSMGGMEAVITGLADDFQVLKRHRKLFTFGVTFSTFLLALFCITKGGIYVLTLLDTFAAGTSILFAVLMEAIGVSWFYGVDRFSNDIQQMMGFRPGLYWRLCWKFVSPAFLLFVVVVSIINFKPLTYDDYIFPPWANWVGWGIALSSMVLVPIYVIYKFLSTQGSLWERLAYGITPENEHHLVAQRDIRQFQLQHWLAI", "experiment": "NVS_TR_hNET: NovaScreen (NVS) Transporter Assay for human Norepinephrine Transporter (NET) (AID 2283377);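 note: cell-free membrane protein extracted from CHO cells expressing human NET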;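 for AC50: displacement of radioligand from human NET seen as loss of scintillation signal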", "procedure,_shortened": "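CHO cell extracts expressing the transporter; tritiated or iodinated tracer displaced competitively; filtration plus scintillation readout at 1 h. Single-point duplicates at 25 uM, concentration series for follow-up; activity = signal drop relative to DMSO.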", "values": [
      {"smiles": "[Cl-].[Cl-].[Hg+2]", "AC50": "0.372 µM (active)"},
      {"smiles": "CCC[CH2][Sn]([Cl])([CH2]CCC)[CH2]CCC", "AC50": "0.361 µM (active)"},
      {"smiles": "Cc1cccc(N)c1N", "AC50": "5.57 µM (active)"},
      {"smiles": "Cc1cc(N=Nc2ccccc2C)ccc1N", "AC50": "12.4 µM (active)"},
      {"smiles": "CCC(C)c1ccc(O)cc1", "note": "(centres undefined)", "AC50": "9.53 µM (active)"},
      {"smiles": "CN(C)[C@@H]1C(=O)C(C(N)=O)=C(O)[C@@]2(O)C(=O)C3=C(O)c4c(O)cccc4[C@@](C)(O)[C@H]3C[C@@H]12", "outcome": "inactive"},
      {"smiles": "CC(C)(C)C(O)(CCc1ccc(Cl)cc1)Cn1cncn1", "note": "(centres undefined)", "AC50": "14.3 µM (active)"},
      {"smiles": "O=[N+]([O-])C(Br)(CO)CO", "outcome": "inactive"},
      {"smiles": "O=C(Oc1ccc(Br)cc1)N1CCN2CCC1CC2", "AC50": "12.8 µM (active)"},
      {"smiles": "O=C(Nc1ccccc1)c1ccccc1I", "AC50": "11.2 µM (active)"},
      {"smiles": "COP(=S)(OC)SCN1C(=O)c2ccccc2C1=O", "AC50": "2.04 µM (active)"},
      {"smiles": "O=C(N[C@H](c1ccccc1)[C@@H]1CN2CCC1CC2)c1c(Cl)ccc(C(F)(F)F)c1Cl", "AC50": "13.3 µM (active)"},
      {"smiles": "Nc1ccc(N=Nc2ccccc2)cc1", "AC50": "9.76 µM (active)"},
      {"smiles": "Nc1ccc([N+](=O)[O-])cc1", "outcome": "inactive"},
      {"smiles": "CCOC(=O)[C@]1(c2ccccc2)Oc2ccccc2[C@@H]1N", "AC50": "1.56 µM (active)"},
      {"smiles": "Nc1ccc(Cl)cc1N", "AC50": "38.9 µM (active)"}
    ]},
    {"target": "mouse Estrogen Receptor alpha (Era), Esr1 (gene 13982) (UniProt P19785)", "sequence (P19785 whole entry, looked up)": "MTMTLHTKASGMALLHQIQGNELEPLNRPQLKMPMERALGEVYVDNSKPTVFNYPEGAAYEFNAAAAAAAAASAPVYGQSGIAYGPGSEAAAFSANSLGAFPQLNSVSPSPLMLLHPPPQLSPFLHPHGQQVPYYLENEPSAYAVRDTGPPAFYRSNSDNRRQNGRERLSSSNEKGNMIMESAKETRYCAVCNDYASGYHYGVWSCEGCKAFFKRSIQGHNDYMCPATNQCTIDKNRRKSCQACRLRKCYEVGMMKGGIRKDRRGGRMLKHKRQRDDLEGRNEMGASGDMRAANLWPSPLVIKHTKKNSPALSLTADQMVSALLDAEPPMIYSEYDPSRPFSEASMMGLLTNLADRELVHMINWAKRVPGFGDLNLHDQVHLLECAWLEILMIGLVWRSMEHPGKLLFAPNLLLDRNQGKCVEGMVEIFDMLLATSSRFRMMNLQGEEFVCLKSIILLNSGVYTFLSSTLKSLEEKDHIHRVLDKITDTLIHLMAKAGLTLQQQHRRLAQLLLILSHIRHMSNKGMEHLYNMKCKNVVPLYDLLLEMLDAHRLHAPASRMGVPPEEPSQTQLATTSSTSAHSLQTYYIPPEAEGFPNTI", "experiment": "NVS_NR_mERa: NovaScreen (NVS) Nuclear Receptor Binding Assay for mouse Estrogen Receptor alpha (Era) (AID 2283378);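 note: hit means loss of bound radioligand signal relative to DMSO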", "procedure,_shortened": "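Cell-free radioligand binding with extracted mouse Era protein; competitive displacement of radiolabelled ligand, read by filter-based scintillation counting 18 hours after dosing. Loss of signal versus DMSO baseline taken as binding; single screening concentration 25 uM, actives followed in concentration series.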", "values": [
      {"smiles": "CCC[CH2][Sn]([Cl])([CH2]CCC)[CH2]CCC", "outcome": "inactive"},
      {"smiles": "CCCCCCCCn1sccc1=O", "outcome": "inactive"},
      {"smiles": "Nc1ccc(N=Nc2ccccc2)cc1", "outcome": "inactive"},
      {"smiles": "C[C@]12C=CC3=C4CCC(=O)C=C4CC[C@H]3[C@@H]1CC[C@@H]2O", "AC50": "3.65 µM (active) and 4.59 µM (active) and 7.64 µM (active)", "outcome": "inactive"}
    ]},
    {"target": "Agonist Androgen Response Element (ARE), AR (gene 367) (UniProt P10275)", "sequence (P10275 whole entry, looked up)": "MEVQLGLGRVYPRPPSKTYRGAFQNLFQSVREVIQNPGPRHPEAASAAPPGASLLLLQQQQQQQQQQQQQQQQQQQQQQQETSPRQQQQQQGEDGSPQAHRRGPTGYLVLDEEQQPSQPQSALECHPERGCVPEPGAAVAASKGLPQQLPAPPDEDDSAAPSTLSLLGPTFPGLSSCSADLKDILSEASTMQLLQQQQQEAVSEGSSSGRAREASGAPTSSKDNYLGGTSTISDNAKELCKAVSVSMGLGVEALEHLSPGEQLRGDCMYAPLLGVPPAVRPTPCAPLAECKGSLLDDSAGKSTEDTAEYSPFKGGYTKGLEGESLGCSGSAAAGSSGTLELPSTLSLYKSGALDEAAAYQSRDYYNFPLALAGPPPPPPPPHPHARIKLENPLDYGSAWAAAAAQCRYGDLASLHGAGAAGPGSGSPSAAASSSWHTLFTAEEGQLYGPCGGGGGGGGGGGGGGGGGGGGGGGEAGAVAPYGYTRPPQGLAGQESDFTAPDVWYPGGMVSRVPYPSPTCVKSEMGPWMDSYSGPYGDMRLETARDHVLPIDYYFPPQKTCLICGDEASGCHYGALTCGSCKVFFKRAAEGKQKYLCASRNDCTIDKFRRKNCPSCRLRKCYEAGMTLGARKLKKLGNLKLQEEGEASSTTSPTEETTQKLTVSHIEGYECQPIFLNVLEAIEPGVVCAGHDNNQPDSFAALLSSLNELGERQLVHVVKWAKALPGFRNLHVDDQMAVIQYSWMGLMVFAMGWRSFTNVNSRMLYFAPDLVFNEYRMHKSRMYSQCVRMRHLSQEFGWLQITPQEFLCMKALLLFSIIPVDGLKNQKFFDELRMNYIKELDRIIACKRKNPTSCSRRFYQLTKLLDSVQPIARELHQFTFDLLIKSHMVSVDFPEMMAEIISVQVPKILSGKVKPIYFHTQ", "experiment": "OT_AR_ARELUC_AG_1440: Odyssey Thera (OT) 24-hour CHO-K1 Luciferase Assay for Agonist Androgen Response Element (ARE) (AID 2283379)", "procedure,_shortened": "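Gain-of-signal reporter endpoint: cells (CHO-K1, hamster) are treated 24 h, luciferin/ATP reagent added, and luminescence compared with DMSO baseline.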", "values": [
      {"smiles": "CC(C)(OOC(C)(C)c1ccccc1)c1ccccc1", "outcome": "inactive"},
      {"smiles": "Nc1ccc([N+](=O)[O-])cc1", "outcome": "inactive"},
      {"smiles": "CC(C)N(Cc1ccccc1)C(=O)C(C)(C)C", "outcome": "inactive"},
      {"smiles": "C[C@]12C=CC3=C4CCC(=O)C=C4CC[C@H]3[C@@H]1CC[C@@H]2O", "AC50": "210 nM (active) and 213 nM (active) and 2.53 nM (active)"},
      {"smiles": "Nc1ccc(Cl)cc1N", "outcome": "inactive"}
    ]},
    {"target": "Estrogen receptor beta (Homo sapiens) (UniProt Q92731)", "sequence (Q92731 whole entry, looked up, the tested form may be a part)": "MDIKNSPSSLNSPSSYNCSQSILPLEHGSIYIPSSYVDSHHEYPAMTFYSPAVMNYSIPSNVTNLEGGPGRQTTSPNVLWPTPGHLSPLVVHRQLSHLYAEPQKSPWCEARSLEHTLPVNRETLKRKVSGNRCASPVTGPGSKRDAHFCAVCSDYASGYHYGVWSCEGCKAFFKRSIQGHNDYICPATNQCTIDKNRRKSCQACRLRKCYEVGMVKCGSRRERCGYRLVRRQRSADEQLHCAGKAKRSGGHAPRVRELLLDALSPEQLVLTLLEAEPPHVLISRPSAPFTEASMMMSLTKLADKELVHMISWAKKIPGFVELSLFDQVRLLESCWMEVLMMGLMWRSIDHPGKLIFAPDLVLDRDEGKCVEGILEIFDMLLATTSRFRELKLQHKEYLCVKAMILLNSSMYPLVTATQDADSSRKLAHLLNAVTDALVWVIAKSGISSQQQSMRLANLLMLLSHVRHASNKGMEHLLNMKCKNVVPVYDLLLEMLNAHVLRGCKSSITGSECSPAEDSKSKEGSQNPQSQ", "experiment": "OT_ER_ERbERb_1440: Odyssey Thera (OT) 24-hour HEK293T Protein-Complementation Assay for Estrogen Receptor-beta/-beta Homodimer (AID 2283380);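 note: scored as signal increase over DMSO baseline for both agonists and antagonists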", "procedure,_shortened": "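HEK293T cells stably expressing ER beta LBD (aa 310-547) homodimer fragment-complementation reporter, dosed 24 h. Cells formaldehyde-fixed, Draq5-stained; gain in nuclear (agonist) or nuclear plus cytoplasmic (antagonist) fluorescence versus DMSO read by laser scanning cytometry.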", "values": [
      {"smiles": "[Cl-].[Cl-].[Hg+2]", "outcome": "inactive"},
      {"smiles": "Cc1cccc(N)c1N", "outcome": "inactive"},
      {"smiles": "Cc1cc(N=Nc2ccccc2C)ccc1N", "AC50": "12.2 µM (active)"},
      {"smiles": "CCCCOC(=O)c1ccccc1C(=O)OCc1ccccc1", "AC50": "12.9 µM (active)"},
      {"smiles": "CCC(C)c1ccc(O)cc1", "note": "(centres undefined)", "AC50": "28.2 µM (active)"},
      {"smiles": "CN(C)[C@@H]1C(=O)C(C(N)=O)=C(O)[C@@]2(O)C(=O)C3=C(O)c4c(O)cccc4[C@@](C)(O)[C@H]3C[C@@H]12", "outcome": "inactive"},
      {"smiles": "O=[N+]([O-])C(Br)(CO)CO", "outcome": "inactive"},
      {"smiles": "COC(=O)c1ccccc1N", "outcome": "inactive"},
      {"smiles": "CC(C)(OOC(C)(C)c1ccccc1)c1ccccc1", "AC50": "9.59 µM (active)"},
      {"smiles": "O=C(Nc1ccccc1)c1ccccc1I", "outcome": "inactive"},
      {"smiles": "COP(=S)(OC)SCN1C(=O)c2ccccc2C1=O", "outcome": "inactive"},
      {"smiles": "CCCCCCCCn1sccc1=O", "outcome": "inactive"},
      {"smiles": "O=C(N[C@H](c1ccccc1)[C@@H]1CN2CCC1CC2)c1c(Cl)ccc(C(F)(F)F)c1Cl", "outcome": "inactive"},
      {"smiles": "C=CCc1ccc2c(c1)OCO2", "outcome": "inactive"},
      {"smiles": "Nc1ccc(Oc2ccc(N)cc2)cc1", "outcome": "inactive"},
      {"smiles": "Nc1ccc(N=Nc2ccccc2)cc1", "AC50": "35.6 µM (active)"},
      {"smiles": "Nc1ccc([N+](=O)[O-])cc1", "outcome": "inactive"},
      {"smiles": "CCOC(=O)[C@]1(c2ccccc2)Oc2ccccc2[C@@H]1N", "outcome": "inactive"},
      {"smiles": "CCCCCCCCOC(=O)c1ccc(C(=O)OCCCCCCCC)c(C(=O)OCCCCCCCC)c1", "outcome": "inactive"},
      {"smiles": "CC(C)N(Cc1ccccc1)C(=O)C(C)(C)C", "AC50": "41.5 µM (active)"},
      {"smiles": "C[C@]12C=CC3=C4CCC(=O)C=C4CC[C@H]3[C@@H]1CC[C@@H]2O", "outcome": "inactive"}
    ]},
    {"target": "Estrogen receptor (Homo sapiens) (UniProt P03372)", "sequence (P03372 whole entry, looked up)": "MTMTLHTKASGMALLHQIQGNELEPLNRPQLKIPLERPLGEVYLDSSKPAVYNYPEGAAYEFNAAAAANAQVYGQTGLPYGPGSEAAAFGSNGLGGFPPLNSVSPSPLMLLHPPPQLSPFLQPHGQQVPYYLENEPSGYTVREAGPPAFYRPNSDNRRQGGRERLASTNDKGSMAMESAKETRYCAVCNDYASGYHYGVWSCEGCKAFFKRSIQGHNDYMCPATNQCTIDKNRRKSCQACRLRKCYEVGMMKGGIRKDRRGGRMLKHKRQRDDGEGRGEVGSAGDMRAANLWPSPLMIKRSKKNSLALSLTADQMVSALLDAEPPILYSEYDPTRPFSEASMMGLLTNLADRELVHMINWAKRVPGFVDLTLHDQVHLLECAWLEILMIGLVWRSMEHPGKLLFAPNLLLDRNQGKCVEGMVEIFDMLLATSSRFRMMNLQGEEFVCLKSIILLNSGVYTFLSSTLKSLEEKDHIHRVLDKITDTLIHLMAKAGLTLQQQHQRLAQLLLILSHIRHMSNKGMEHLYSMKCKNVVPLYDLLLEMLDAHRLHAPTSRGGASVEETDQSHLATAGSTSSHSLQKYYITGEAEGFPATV", "experiment": "OT_ERa_GFPERaERE_0480: Odyssey Thera (OT) 8-hour HeLa Transcription Induction Assay for Estrogen Receptor (AID 2283381; active = hit-call score of the fitted dose curve at least 0.9, where 1 is the maximum; inactive = score below 0.9)", "procedure,_shortened": "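An 8 h HeLa transcription-induction format with a GFP reporter under ERE control, read by fluorescence microscopy; single endpoint fitted positively with DMSO as baseline.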", "values": [
      {"smiles": "[Cl-].[Cl-].[Hg+2]", "AC50": "65.9 µM (active)"},
      {"smiles": "CCC[CH2][Sn]([Cl])([CH2]CCC)[CH2]CCC", "outcome": "inactive"},
      {"smiles": "O=[N+]([O-])C(Br)(CO)CO", "outcome": "inactive"},
      {"smiles": "O=C(Oc1ccc(Br)cc1)N1CCN2CCC1CC2", "outcome": "inactive"},
      {"smiles": "O=C(Nc1ccccc1)c1ccccc1I", "outcome": "inactive"},
      {"smiles": "Cn1cc(-c2ccccc2)c(=O)c(-c2cccc(C(F)(F)F)c2)c1", "outcome": "inactive"},
      {"smiles": "CCCCCCCCn1sccc1=O", "outcome": "inactive"},
      {"smiles": "Nc1ccc(N=Nc2ccccc2)cc1", "outcome": "inactive"}
    ]}
  ]
}
